miR-21 reporter: qHTS Assay for Modulators of miRNAs and/orActivators of miR-21 | 340,000 tested, under 10 active | AID 2288, 2010 | Potency, µM (top dose mostly 38.3 µM), inactives show top-dose activity change, positive = activation, usual class: activators | HeLa miR-21 FLuc reporter, luciferase, 48 h;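 further: % of control where 0% means no effect; miR-21 action dims this reporter so a rising signal means less miR-21 action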
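HeLa cells endogenously expressing miR-21, stably carrying CMV-driven firefly luciferase with a downstream miR-21 binding site, 2000 cells/well. Titrations up to approximately 40 uM, 48 hours; luciferase luminescence read.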
TDP1 inh: qHTS Assay for Inhibitors of Tyrosyl-DNA Phosphodiesterase (TDP1). Tyrosyl-DNA phosphodiesterase 1 (Homo sapiens), Q9NUW8. AID 485290, 2010. Potency, µM (doses to about 130 µM), without a hit: at the top dose activity change, negative = inhibition, actives largely listed as inhibitors. 350,000 compounds, 0.28% hits. recombinant TDP1, AlphaScreen DNA substrate cleavage; further: potency means the concentration at half of the fitted maximal effect; on the % scale 0 is the no-effect control and ±100 the full control effect; nearly all actives have a fitted effect of over 40% in size
Target sequence (Q9NUW8 whole entry, looked up): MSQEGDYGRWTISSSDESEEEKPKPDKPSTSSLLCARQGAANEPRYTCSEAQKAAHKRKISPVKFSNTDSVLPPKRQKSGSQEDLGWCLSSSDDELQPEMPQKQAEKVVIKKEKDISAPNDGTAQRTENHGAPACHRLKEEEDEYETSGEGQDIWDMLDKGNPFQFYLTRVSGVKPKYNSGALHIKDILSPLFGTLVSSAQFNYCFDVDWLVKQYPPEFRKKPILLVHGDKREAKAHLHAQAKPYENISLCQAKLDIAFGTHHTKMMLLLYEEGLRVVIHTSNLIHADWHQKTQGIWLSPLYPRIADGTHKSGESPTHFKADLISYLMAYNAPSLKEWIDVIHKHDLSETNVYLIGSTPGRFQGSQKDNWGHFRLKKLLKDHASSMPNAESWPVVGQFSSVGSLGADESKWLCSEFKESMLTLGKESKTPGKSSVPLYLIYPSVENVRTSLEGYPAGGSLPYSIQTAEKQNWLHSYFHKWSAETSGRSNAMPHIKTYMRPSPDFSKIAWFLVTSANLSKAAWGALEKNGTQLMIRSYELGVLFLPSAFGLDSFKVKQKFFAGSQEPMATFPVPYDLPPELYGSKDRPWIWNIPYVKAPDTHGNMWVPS
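Compounds were preincubated with Tdp1 (1 nM final) for 15 min at room temperature before substrate (15 nM final) started a 5 min reaction; beads (10 ug/ml final) were then added for 10 min before AlphaScreen detection.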
TDP1 cell CPT: qHTS for Inhibitors of human tyrosyl-DNA phosphodiesterase 1 (TDP1): qHTS in cells in presence of CPT; chicken DT40 Tdp1-/-;hTDP1 cells + 20 nM CPT, ATP luminescence, 48 h; Potency, µM (series often up to 46.2 µM), for inactives: top-dose activity change, negative = growth inhibition, actives largely listed as inhibitors; AID 686979, 2013; 420,000 compounds, 12% hits; further: potency means the concentration at half of the fitted maximal effect; on the % scale 0 is the no-effect control and ±100 the full control effect; nearly all actives have a fitted effect of over 55% in size
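Chicken DT40 Tdp1-/- cells complemented with human TDP1, 400 cells/well, exposed to compounds plus 20 nM camptothecin for at least 48 h at 37 C; viability read as ATP content by CellTiter-Glo luminescence.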
uPA generation: qHTS for Inhibitors of Cell Surface uPA Generation | cell surface uPA generation assay, qHTS | Potency, µM (top dose mostly 38.3 µM), without a hit: at the top dose activity change, negative = inhibition, hits mostly inhibitors | 330,000 compounds, 0.31% hits; active means well fitted inhibition curve with a large enough effect; inconclusive means small, poorly fitted or top-dose-only effect; inactive means no such curve, though single readings can be large or run the other way; tested in mouse RAW 264.7 cells; further: potency means the concentration at half of the fitted maximal effect; on the % scale 0 is the no-effect control and ±100 the full control effect; nearly all actives have a fitted effect of over 55% in size
DT40 TDP1 no CPT: qHTS for Inhibitors of human tyrosyl-DNA phosphodiesterase 1 (TDP1): qHTS in cells in absence of CPT | DT40 Tdp1-/- hTDP1 cells, no CPT, ATP luminescence, 48 h | Potency, µM (titrated, usually from 46.2 µM), without a hit: top-dose activity change, negative = growth inhibition, actives largely listed as inhibitors | AID 686978, 2013 | 420,000 compounds, 15% hits; further: potency means the concentration at half of the fitted maximal effect; on the % scale 0 is the no-effect control and ±100 the full control effect; nearly all actives have a fitted effect of over 55% in size
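Camptothecin absent (DMSO only). Human TDP1-complemented DT40 knockout cells, 400 cells/well, 37 °C for minimum 48 hr; ATP measured via CellTiter-Glo, 30 min dark incubation, luminescence.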
* hit, by the source's call; ? = inconclusive; . = no result shown; [ ] = dose if it differs, or a comment. Shown are actives, neighbours in structure and some others; about 16% of the full set was active somewhere. Unless noted, the call rests on the fitted dose curve; in most records, active means well fitted curve in the direction sought with a large enough effect; inconclusive means small, poorly fitted or top-dose-only effect, or another doubt; inactive means no such curve, though single readings can be large; an effect the other way counts as inactive or inconclusive.

SMILES | miR-21 reporter | TDP1 inh | TDP1 cell CPT | uPA generation | DT40 TDP1 no CPT
CC1CN(CC(=O)Nc2cc(S(=O)(=O)N3CCCC3)ccc2Cl)CC(C)O1 (stereo not drawn) | 1.5% | -2.7% | -22.2% | 5.1% | ?
C=CCOc1ccccc1CNCCNC(=O)c1nonc1N | -2.4% | 0.0% | -29.1% | -4.5% | -21.6%
CN(Cc1ccc(Cl)cc1)C(=O)CCl | ? | 0.0% | 2.31µM* | 7.94µM* | 2.59µM*
CSCCC(NS(=O)(=O)c1ccc2c(c1)oc(=O)n2C)C(=O)NC1CCCCC1 (stereo not drawn) | -6.5% | 0.0% | -6.4% | -8.5% | -4.4%
COc1ccccc1NC(=O)CCCNC(=O)Cn1cnc2sc(C)c(C)c2c1=O | 0.0% | -0.1% | -4.4% | 2.3% | 2.1%
Cc1cc(NC(=O)c2cccnc2Cl)ccc1NC(=O)c1cc2ccccc2o1 | 2.5% | 1.3% | 9.2µM* | 4.2% | 10.3µM*
COc1ccc(CCNC(=S)Nc2ccc(C(C)C)cc2)cc1 | 8.5% | -3.1% | ? | 7.9% | 18.4µM*
COc1cccc(CNC(=O)[C@@H]2CCCN2C(=O)[C@H]2CCCCN2S(=O)(=O)c2ccc(OC)c(C)c2)c1 | . | . | ? | . | 20.6µM*
Cc1ccc(C)c2[nH]c(=O)c(C(c3nnnn3C(C)(C)C)N3CC=C(c4ccc(F)cc4)CC3)cc12 (stereo not drawn) | -5.3% | 3.4% | ? | -1.3% | 16.4µM*
C[C@@H]1CC=C[C@H]2[C@H]1C(=O)N(Cc1ccccc1)[C@H]2c1ccc(-c2ccc(N(C)C)cc2)cc1F | 2.0% | 10.7% | 20.6µM* | 6.5% | 11.6µM*
Cc1cc(C(=O)NCc2ccc(Cl)cc2)n(-c2ccccc2)n1 | 5.8% | . | -16.4% | ? | ?
CC(C)(C)NC(=O)C(OC(=O)c1ccco1)c1ccc(Cl)cc1 (stereo not drawn) | 0.6% | 2.9% | 4.8% | -13.9% | 0.4%
N#Cc1ccccc1S(=O)(=O)N1CCN(C(=O)CN2CCCSc3ccccc32)CC1 | . | 0.8%[56.1 µM] | -2.4% | -4.5% | 10.1%
C/C(Cl)=C/CSc1nc2c(c(=O)[nH]c(=O)n2C)n1C(C)C | -41.3% | 1.9% | ? | -8.6% | 16.4µM*
O=C(OCC(O)C(O)C(O)C(SCc1ccccc1)SCc1ccccc1)c1ccccc1 (stereo not drawn) | . | . | 29.1µM* | 9.5% | ?
COc1ccc(CC(=O)NCCc2csc(-c3ccc(Cl)cc3)n2)cc1 | 12.9% | -1.9% | 18.4µM* | . | 16.4µM*
CCOC(=O)c1ccc(N2CCN(c3cc(C)ccc3C)CC2)c(NC(=O)Nc2ccc(CC)cc2)c1 | 3.3% | 2.6% | ? | . | ?
O=S(=O)(Nc1cccc(-c2ccc(N3CCCCC3)nn2)c1)c1cccc(F)c1 | 0.3% | 4.1% | -24.0% | . | -29.4%
CC(C)(C)OC(=O)C[C@H]1C/C=C\C[C@@H](CC(=O)N(CCO)Cc2ccccc2)C(=O)N[C@H](Cc2c[nH]c3ccccc23)COC1=O | . | 2.7% | ? | 0.9% | 18.4µM*
CCc1cccc(NC(=O)CC(c2ccc(OC)cc2)N2Cc3ccccc3C2=O)c1 (stereo not drawn) | 5.3% | -2.8% | 20.6µM* | . | 16.4µM*
CCOc1ccc(-c2nnc(SCC(=O)NCc3ccccc3Cl)o2)cc1 | -26.4% | 5.7% | -23.5% | . | -27.6%
CCN=C1SCC(=O)N1c1ccc(OC)cc1 | -7.3% | 4.4% | -4.2% | 0.5% | 11.0%
O=[N+]([O-])c1cc(-c2csc(NCCc3nc4cc(C(F)(F)F)ccc4n3CCCO)n2)ccc1Cl | . | . | ? | 8.8% | ?
CCCOc1ccc(/C=C/C(=O)OCC(=O)N(C)c2c(N)n(Cc3ccccc3)c(=O)[nH]c2=O)cc1OCC | . | 7.2% | ? | -0.9% | 16.4µM*
Cc1ccc(N2CCN(S(=O)(=O)c3nnc(NC(=O)c4ccccc4)s3)CC2)cc1 | -3.4% | 2.6% | ? | -6.1% | -17.7%
SMILES | miR-21 reporter | TDP1 inh | TDP1 cell CPT | uPA generation | DT40 TDP1 no CPT
COc1ccc(/C=C/C(O)=C2/C(=O)N(C)C3(C)CC2c2ccccc2O3)cc1 (stereo not drawn) | -5.0% | 2.0% | 23.1µM* | -12.4% | 20.6µM*
O=C(OCC(=O)N1CCc2ccccc21)[C@@H]1CC(O)CN1S(=O)(=O)c1ccccc1[N+](=O)[O-] (stereo partly drawn) | . | 0.2% | 20.6µM* | -5.1% | 18.4µM*
COc1cccc(CNC(=S)Nc2cc(C)ccc2C)c1 | -5.3% | 4.9% | 18.4µM* | -3.7% | 25.9µM*
CCOC(=O)Cc1c(C)nc2c(-c3cccc(Br)c3)cnn2c1C | -11.0% | 0.0% | ? | 1.5% | 20.6µM*
CCCCN(CC(=O)NCc1ccc(Cl)cc1)S(=O)(=O)c1ccc2c(c1)OCCO2 | -3.7% | 2.6% | ? | 9.3% | 23.1µM*
Cn1c(-c2ccc(F)cc2)cnc1SCC(=O)Nc1ccccc1 | 0.6% | 3.6% | ? | -8.1% | ?
COC(=O)CN1C(=O)c2cccc3cccc1c23 | 0.8% | 0.1% | 12.0% | 0.3% | 12.9%
CC(C)(C)n1nnnc1C(c1cccs1)N1CCCc2ccccc21 (stereo not drawn) | -0.1% | -1.0% | ? | 1.1% | ?
Cc1ccc(Nc2ncc(C(=O)N3CCN(c4ccc(F)cc4)CC3)c3ccccc23)cc1Cl | ? | 2.9% | ? | . | ?
O=C1CSC(c2cccc([N+](=O)[O-])c2)N1c1ccccc1 (stereo not drawn) | -12.9% | 6.0% | 8.2% | 0.5% | -13.3%
CC(C)C(NC(=O)c1ccccc1)C(=O)N1CCN(C/C=C/c2ccccc2)CC1 (stereo not drawn) | . | 1.5% | ? | -12.3% | ?
COc1ccc(C(=O)Nc2ccc3[nH]ncc3c2)cc1 | -6.3% | 3.6% | -7.0% | 3.16µM* | -25.2%
O=C(NCCc1csc(-c2ccc(Cl)cc2)n1)c1ccco1 | 6.0% | 2.9% | ? | -7.4% | 14.6µM*
C#C[C@]1(OC(C)=O)CCC2C3CCC4=CC(=O)CCC4C3CC[C@]21C (stereo partly drawn) | . | 10.2%[56.1 µM] | 0.206µM* | . | 16.4µM*
COc1ccc(NC(=S)N(CCCN2CCCC(C)C2)Cc2cccs2)cc1 (stereo not drawn) | 3.6% | -3.7% | ? | 1.1% | 29.1µM*
CC(C)(C)c1cc(NCc2ccccn2)n2ncc(-c3ccc(Cl)cc3)c2n1 | -10.7% | 4.1% | ? | 10.2% | 16.4µM*
COc1ccccc1NC(=O)c1cc2c(CO)cnc(C)c2oc1=Nc1ccc(OC)c(OC)c1 | -2.6% | . | 9.2µM* | 12.2% | ?
CC(NC(=O)Cc1ccc(S(=O)(=O)N2CCOCC2)s1)c1ccc(Cl)c(Cl)c1 (stereo not drawn) | . | . | ? | -13.1% | ?
